Measurements taken from the supplement of paper PMC6411743.
± gives the standard deviation of the averaged measurements. Targets with the largest changes are over-represented here; the source holds about 6,200 in all.

Compound: Nc1ncnc2c1ncn2[C@@H]1O[C@H](COP(=O)(O)OP(=O)(O)NP(=O)(O)O)[C@@H](O)[C@H]1O [adenylyl imidodiphosphate]
Test: NP40-soluble protein abundance relative to vehicle (solubility fold change) (ratio); higher = more soluble protein in presence of AMP-PNP
Summary of the method: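 In three independent experiments, Jurkat crude lysate made by Dounce homogenisation was treated for 10 min at room temperature and then 3 min at 37 °C with eight concentrations ranging from 0.1 to 10 mM. It was then solubilised with 0.8% NP40 plus benzonase for 60 min at 4 °C and ultracentrifuged. The supernatant was TMT-labelled for LC-MS/MS, and each value is the fold change against the detergent-processed vehicle for the same replicate, using vsn-normalised intensities.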

Sequence of UniProt Q9NRY4 (Q9NRY4 whole entry): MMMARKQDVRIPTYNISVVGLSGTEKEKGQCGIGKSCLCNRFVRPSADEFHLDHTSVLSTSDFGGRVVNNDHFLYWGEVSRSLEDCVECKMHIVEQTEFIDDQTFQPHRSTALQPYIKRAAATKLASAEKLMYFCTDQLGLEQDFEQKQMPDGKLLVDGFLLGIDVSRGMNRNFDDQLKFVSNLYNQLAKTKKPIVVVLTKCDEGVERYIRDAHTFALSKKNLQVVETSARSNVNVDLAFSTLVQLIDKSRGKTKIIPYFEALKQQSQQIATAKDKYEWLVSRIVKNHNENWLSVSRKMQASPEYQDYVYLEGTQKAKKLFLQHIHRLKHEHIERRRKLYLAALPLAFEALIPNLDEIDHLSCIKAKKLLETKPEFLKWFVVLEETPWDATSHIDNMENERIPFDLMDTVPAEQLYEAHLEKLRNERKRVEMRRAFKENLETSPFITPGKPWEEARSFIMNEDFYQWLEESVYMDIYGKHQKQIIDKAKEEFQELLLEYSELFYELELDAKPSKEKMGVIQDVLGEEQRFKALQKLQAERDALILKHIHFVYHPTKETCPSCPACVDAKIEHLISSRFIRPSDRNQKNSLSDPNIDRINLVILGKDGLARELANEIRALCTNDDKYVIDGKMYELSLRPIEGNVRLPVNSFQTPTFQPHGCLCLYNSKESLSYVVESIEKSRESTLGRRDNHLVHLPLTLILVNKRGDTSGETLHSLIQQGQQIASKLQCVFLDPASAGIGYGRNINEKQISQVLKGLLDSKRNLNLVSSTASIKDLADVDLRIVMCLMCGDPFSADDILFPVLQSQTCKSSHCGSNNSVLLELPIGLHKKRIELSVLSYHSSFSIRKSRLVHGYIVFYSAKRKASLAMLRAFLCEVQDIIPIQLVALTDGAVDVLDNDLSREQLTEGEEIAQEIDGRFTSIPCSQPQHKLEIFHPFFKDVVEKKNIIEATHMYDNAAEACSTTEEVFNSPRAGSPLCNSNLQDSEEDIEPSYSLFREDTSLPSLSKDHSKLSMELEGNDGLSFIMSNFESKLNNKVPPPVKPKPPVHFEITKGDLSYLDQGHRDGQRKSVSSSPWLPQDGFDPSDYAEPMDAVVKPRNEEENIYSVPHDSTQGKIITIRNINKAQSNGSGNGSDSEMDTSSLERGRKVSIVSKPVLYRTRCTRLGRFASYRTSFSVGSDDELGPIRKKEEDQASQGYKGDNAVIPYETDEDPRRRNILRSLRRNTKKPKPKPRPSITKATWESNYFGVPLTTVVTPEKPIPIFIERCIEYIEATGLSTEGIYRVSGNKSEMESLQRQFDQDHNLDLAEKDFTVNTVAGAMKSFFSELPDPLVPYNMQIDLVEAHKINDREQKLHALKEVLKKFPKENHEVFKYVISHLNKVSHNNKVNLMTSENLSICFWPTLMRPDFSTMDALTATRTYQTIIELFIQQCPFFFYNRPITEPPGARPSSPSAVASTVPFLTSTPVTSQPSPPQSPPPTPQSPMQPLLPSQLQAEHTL
Sequence of UniProt Q9UHP3 (Q9UHP3 whole entry): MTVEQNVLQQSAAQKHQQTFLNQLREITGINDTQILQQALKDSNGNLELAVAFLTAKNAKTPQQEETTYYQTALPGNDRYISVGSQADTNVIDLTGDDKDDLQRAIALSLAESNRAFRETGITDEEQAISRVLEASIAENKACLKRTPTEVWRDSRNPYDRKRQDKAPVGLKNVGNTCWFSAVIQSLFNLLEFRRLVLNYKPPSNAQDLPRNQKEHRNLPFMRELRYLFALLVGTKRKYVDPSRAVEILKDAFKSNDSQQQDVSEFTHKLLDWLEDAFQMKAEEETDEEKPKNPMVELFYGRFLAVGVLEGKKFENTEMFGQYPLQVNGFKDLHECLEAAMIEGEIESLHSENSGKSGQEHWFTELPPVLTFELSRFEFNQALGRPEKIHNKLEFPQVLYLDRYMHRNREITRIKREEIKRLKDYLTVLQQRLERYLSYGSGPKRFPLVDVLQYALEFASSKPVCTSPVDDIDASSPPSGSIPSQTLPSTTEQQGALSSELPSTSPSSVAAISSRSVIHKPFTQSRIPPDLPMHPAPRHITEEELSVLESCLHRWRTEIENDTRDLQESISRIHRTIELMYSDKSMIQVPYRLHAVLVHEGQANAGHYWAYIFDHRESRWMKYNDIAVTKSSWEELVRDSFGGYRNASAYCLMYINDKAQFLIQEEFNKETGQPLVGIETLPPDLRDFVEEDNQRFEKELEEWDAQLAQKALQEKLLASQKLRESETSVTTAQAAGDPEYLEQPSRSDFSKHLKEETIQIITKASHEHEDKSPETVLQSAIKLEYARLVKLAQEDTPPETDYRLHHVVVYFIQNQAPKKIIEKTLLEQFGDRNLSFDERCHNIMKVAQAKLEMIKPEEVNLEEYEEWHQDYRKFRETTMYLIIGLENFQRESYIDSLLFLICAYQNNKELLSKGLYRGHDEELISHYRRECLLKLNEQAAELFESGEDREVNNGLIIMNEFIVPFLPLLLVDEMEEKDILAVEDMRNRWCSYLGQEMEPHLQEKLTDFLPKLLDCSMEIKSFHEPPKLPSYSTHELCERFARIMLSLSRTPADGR
Sequence of UniProt Q96DA2 (Q96DA2 whole entry): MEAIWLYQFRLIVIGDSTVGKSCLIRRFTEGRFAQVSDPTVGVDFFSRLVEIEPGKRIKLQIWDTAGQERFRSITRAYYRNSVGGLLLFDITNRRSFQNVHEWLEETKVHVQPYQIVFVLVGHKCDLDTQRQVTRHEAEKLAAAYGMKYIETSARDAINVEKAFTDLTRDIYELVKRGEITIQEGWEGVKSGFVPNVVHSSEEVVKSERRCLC
Sequence of UniProt Q9Y508 (Q9Y508 whole entry): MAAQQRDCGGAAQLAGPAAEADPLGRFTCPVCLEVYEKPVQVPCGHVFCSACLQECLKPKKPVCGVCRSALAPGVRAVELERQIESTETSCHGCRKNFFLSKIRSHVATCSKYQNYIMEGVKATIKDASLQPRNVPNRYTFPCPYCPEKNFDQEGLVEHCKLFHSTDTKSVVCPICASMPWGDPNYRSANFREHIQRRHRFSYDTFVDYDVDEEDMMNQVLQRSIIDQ
Sequence of UniProt Q9H089 (Q9H089 whole entry): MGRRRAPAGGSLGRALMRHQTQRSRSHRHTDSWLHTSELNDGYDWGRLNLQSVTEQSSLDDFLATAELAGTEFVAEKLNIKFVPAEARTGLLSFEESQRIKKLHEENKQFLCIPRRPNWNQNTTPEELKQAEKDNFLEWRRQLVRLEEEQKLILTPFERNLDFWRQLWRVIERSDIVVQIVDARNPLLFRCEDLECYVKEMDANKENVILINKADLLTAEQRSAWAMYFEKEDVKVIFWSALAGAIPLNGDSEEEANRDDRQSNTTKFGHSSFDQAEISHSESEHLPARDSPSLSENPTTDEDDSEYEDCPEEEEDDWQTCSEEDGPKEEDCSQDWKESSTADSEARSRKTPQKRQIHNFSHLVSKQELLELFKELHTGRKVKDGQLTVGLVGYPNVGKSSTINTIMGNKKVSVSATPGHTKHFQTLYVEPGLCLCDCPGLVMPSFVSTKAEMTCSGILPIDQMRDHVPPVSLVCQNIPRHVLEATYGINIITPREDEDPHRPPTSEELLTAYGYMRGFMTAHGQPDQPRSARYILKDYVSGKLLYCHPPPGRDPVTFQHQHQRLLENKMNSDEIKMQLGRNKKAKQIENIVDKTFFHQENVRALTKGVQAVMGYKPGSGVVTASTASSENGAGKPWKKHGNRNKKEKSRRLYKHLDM
Sequence of UniProt Q9H1D9 (Q9H1D9 whole entry): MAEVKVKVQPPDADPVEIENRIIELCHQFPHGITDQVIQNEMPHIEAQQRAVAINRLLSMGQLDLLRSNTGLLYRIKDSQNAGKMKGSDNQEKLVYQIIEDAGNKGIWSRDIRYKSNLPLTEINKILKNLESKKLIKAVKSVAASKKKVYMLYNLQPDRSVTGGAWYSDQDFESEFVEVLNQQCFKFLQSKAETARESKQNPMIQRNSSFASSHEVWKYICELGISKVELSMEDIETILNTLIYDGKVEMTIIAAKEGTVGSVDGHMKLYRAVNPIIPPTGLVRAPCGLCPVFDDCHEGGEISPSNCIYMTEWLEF
Sequence of UniProt Q9UHV9 (Q9UHV9 whole entry): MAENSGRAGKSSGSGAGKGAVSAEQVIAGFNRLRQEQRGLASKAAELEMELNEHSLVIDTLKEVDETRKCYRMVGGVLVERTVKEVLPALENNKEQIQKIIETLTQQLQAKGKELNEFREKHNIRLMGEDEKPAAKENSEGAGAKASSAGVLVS
Sequence of UniProt Q9Y320 (Q9Y320 whole entry): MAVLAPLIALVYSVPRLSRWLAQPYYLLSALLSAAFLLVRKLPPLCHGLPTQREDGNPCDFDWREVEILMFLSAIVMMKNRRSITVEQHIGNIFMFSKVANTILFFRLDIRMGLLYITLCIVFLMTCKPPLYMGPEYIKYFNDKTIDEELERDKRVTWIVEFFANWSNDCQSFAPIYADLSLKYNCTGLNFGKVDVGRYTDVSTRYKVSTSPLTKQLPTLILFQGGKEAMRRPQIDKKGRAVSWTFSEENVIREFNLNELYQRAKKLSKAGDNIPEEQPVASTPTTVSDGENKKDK
Sequence of UniProt Q9BPW8 (Q9BPW8 whole entry): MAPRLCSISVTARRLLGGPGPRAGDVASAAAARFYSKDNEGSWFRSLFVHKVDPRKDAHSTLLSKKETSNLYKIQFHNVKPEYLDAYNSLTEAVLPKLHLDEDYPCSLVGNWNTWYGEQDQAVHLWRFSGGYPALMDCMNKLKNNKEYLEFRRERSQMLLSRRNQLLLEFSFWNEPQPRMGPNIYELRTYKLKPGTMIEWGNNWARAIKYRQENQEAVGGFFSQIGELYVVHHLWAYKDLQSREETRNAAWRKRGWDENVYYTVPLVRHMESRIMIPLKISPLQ
Sequence of UniProt Q9H773 (Q9H773 whole entry, one chain of several): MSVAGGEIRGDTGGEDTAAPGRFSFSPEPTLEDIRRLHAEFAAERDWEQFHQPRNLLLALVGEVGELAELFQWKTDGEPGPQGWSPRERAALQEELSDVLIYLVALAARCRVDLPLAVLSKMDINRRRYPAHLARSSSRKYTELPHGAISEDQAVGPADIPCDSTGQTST

Target	NP40-soluble protein abundance (concentration: 1mM)	NP40-soluble protein abundance (concentration: 2mM)	NP40-soluble protein abundance (concentration: 4mM)	NP40-soluble protein abundance (concentration: 6mM)	NP40-soluble protein abundance (concentration: 8mM)	NP40-soluble protein abundance (concentration: 10mM)
DDX21 (UniProt Q9NR30)	1.21 ± 0.11	1.25 ± 0.13	1.39 ± 0.23	1.55 ± 0.31	1.66 ± 0.38	1.78 ± 0.4
THOC3 (UniProt Q96J01)	1.07 ± 0.069	1.1 ± 0.075	1.17 ± 0.15	1.24 ± 0.16	1.3 ± 0.23	1.34 ± 0.27
NIPSNAP1 (UniProt Q9BPW8)	0.94 ± 0.05	0.873 ± 0.075	0.943 ± 0.028	0.954 ± 0.08	1.02 ± 0.036	0.948 ± 0.021
ATAD5 (UniProt Q96QE3)	1.03 ± 0.026	1.05 ± 0.046	1.08 ± 0.028	1.08 ± 0.031	1.08 ± 0.022	1.12 ± 0.045
UniProt Q9UHP3|Q9UHP3-1|Q9UHP3-3	0.966 ± 0.013	0.997 ± 0.015	0.975 ± 0.026	0.963 ± 0.023	0.964 ± 0.013	0.971 ± 0.024
POLR3F (UniProt Q9H1D9)	0.959 ± 0.035	0.97 ± 0.08	0.962 ± 0.042	1.04 ± 0.062	1.03 ± 0.077	1.02 ± 0.087
UniProt Q9Y2S0|Q9Y2S0-2|A0A0R4J2F3	1.03 ± 0.024	1.06 ± 0.053	1.08 ± 0.062	1.02 ± 0.018	1.03 ± 0.041	1.07 ± 0.036
UniProt Q9Y320|Q9Y320-2	0.936 ± 0.038	0.89 ± 0.056	0.918 ± 0.036	0.952 ± 0.048	0.962 ± 0.04	0.95 ± 0.039
UniProt Q96K49|Q96K49-2	0.99 ± 0.013	1.01 ± 0.027	0.984 ± 0.026	0.9718 ± 0.005	0.9653 ± 0.0019	0.9716 ± 0.0066
DDX18 (UniProt Q9NVP1)	1.03 ± 0.045	1.03 ± 0.013	1.16 ± 0.046	1.24 ± 0.075	1.35 ± 0.12	1.43 ± 0.15
ACAT2 (UniProt Q9BWD1)	0.987 ± 0.021	0.996 ± 0.038	0.931 ± 0.021	0.967 ± 0.017	0.951 ± 0.021	0.92 ± 0.02
RAB39B (UniProt Q96DA2)	1 ± 0.025	0.934 ± 0.066	0.996 ± 0.019	0.9868 ± 0.0097	0.986 ± 0.015	0.954 ± 0.041
PUS7 (UniProt Q96PZ0)	1.03 ± 0.035	1.002 ± 0.0077	1.04 ± 0.019	1.008 ± 0.009	1.01 ± 0.015	1.01 ± 0.028
ASF1A (UniProt Q9Y294)	0.958 ± 0.077	0.863 ± 0.091	0.904 ± 0.068	0.921 ± 0.037	0.946 ± 0.032	0.844 ± 0.11
SLC39A10 (UniProt Q9ULF5)	0.998 ± 0.021	1.07 ± 0.045	1.01 ± 0.026	1 ± 0.029	0.985 ± 0.04	0.994 ± 0.036
UniProt Q9ULE6	0.981 ± 0.025	0.96 ± 0.013	1.01 ± 0.02	0.959 ± 0.027	0.957 ± 0.016	0.944 ± 0.025
UniProt Q9UGJ1|Q9UGJ1-2|H3BPU4	1.01 ± 0.037	1.01 ± 0.024	1.04 ± 0.05	1 ± 0.028	1 ± 0.091	1.03 ± 0.08
RNF114 (UniProt Q9Y508)	1.034 ± 0.0076	0.993 ± 0.021	1.03 ± 0.019	1.024 ± 0.0039	1.04 ± 0.018	1 ± 0.013
PFDN2 (UniProt Q9UHV9)	1.05 ± 0.084	1.11 ± 0.11	0.986 ± 0.062	0.928 ± 0.1	0.85 ± 0.016	0.941 ± 0.083
YBX2 (UniProt Q9Y2T7)	1.02 ± 0.029	1.06 ± 0.013	1.02 ± 0.018	1.01 ± 0.029	1.01 ± 0.036	1.038 ± 0.0094
UniProt Q9Y3B4	0.976 ± 0.061	0.981 ± 0.076	0.993 ± 0.019	0.968 ± 0.016	1.05 ± 0.051	1.01 ± 0.06
LSG1 (UniProt Q9H089)	0.993 ± 0.019	0.975 ± 0.033	0.987 ± 0.017	0.926 ± 0.03	0.927 ± 0.034	0.924 ± 0.013
UniProt Q9H773|H3BSA6	1.03 ± 0.02	1.01 ± 0.019	1.041 ± 0.0073	1.03 ± 0.015	1.01 ± 0.019	1 ± 0.022
UniProt Q9NRY4	0.9859 ± 0.0086	0.971 ± 0.035	0.999 ± 0.028	0.984 ± 0.03	0.964 ± 0.036	0.935 ± 0.024
UniProt Q9Y639|Q9Y639-1	1.01 ± 0.056	1.05 ± 0.055	1.01 ± 0.056	0.986 ± 0.028	0.984 ± 0.055	0.961 ± 0.025
CCDC86 (UniProt Q9H6F5)	1.12 ± 0.025	1.17 ± 0.096	1.2 ± 0.017	1.25 ± 0.05	1.31 ± 0.084	1.4 ± 0.13
UniProt Q96T23|Q96T23-2	1.07 ± 0.026	1.21 ± 0.11	1.32 ± 0.061	1.53 ± 0.18	1.67 ± 0.21	1.93 ± 0.25
MRPL53 (UniProt Q96EL3)	0.987 ± 0.06	1.01 ± 0.023	0.986 ± 0.061	0.98 ± 0.045	1 ± 0.063	1 ± 0.066
